From PMC6919601, “Identification of Plasmodium dipeptidyl aminopeptidase allosteric inhibitors by high throughput screening” (PLoS ONE, 2019)
Among all 110,000 compounds or so, about 230 (0.21%) showed an effect of 50% or more. The sample holds strong results, similar compounds and a random draw of the others, so the mix is not that of the screen.

molecular target: DPAP1 (Plasmodium falciparum, UniProt Q8IIJ9); assay: primary screen, percent inhibition; read by cleavage of a fluorogenic dipeptide substrate; higher = more effect of the substance; parameters: species or system P. falciparum D10 trophozoite lysates; single well
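Also: 30 min substrate incubation versus DMSO and 10 µM JCP410 controls.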

Chain of DPAP1 (Q8IIJ9 whole entry, looked up): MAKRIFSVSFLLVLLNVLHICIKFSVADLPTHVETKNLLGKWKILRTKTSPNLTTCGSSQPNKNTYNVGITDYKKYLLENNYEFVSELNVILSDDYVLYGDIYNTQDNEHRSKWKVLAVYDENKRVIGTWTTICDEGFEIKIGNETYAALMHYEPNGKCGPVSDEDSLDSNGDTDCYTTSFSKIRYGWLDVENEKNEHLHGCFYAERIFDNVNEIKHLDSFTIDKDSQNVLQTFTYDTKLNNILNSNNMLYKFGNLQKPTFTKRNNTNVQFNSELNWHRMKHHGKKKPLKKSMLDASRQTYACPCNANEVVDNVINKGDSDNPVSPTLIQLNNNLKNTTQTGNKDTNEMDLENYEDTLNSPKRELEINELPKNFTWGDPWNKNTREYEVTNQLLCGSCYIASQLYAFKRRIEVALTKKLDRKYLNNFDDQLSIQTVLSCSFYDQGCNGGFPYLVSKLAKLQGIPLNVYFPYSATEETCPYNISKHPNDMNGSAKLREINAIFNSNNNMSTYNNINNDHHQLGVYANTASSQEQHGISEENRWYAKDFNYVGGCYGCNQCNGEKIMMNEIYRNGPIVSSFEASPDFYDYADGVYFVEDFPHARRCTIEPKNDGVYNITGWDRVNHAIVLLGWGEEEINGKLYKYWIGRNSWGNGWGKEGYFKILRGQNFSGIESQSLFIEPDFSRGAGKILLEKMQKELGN

Structure (SMILES)	% Inhibition @ 10 uM [%]
O=C1NC(=O)/C(=C/c2ccc(-c3ccc(O)c(C(=O)O)c3)o2)S1	64.8
CCc1ccc(NC(=O)C2CCN(S(=O)(=O)c3cc(Cl)ccc3Cl)CC2)cc1	-4.06
O=C1NC(=O)/C(=C\c2ccc(-c3ccc(Cl)cc3)o2)S1	6.08
CCCc1nc(N)c(C#N)c(-c2ccccc2)c1CC	-0.631
Cc1ccc(C2CC(=O)N3CN(CCC(C)C)CSC3=C2C#N)cc1 (stereo not drawn)	43.8
CC[C@H](C)[C@H](NC(=O)Cc1ccncc1)C(=O)N[C@@H](CCc1ccccc1)C(=O)CO	-4.17
Cc1ccc(O)c(/C=N/c2c(C)nn(C)c2C)c1	7.26
CCCCN(CC)C(=O)c1cc2cc3cc(OC)ccc3nc2s1	-1.55
CC(C)Cc1c(C#N)c(N)nc(S)c1C#N	78.5
N#CC1=C(S)NC(=O)C(C#N)C12CCCCC2 (stereo not drawn)	57.8
Cc1ccc(-c2cc(C(F)F)n3ncc(C(=O)N4CCc5ccccc5C4)c3n2)cc1	0.778
Cc1oc2c(C)c3oc(=O)c(CC(=O)N4CCOCC4)c(C)c3cc2c1-c1ccccc1	2.54
COc1ccc(-c2cc(C(=O)N3CCOCC3)c3ccccc3n2)cc1	0.245
Cc1ccc2c(c1)-c1onc(C(=O)NCCC(C)C)c1CO2	1.14
CCc1c(C#N)c(N)nc(S)c1C#N	74.5
Cn1cccc1/C=C1/CCC(C2CCCC2)C1=O (stereo not drawn)	-5.51
COc1ccccc1NC(=O)c1cc(OC)c(OC)c(OC)c1	-5.67
COc1ccc2c(CNCc3ccccc3C)c(C(=O)O)n(Cc3ccc(F)cc3)c2c1	-4.16
O=C(NCc1ccc(F)cc1)c1noc2c1CCc1ccccc1-2	-9.28
Cc1cc(-c2ccc([N+](=O)[O-])cc2)nc2ccc3ccccc3c12	-0.239
CC(C)Cc1c(C#N)c(N)nc2sc(C#N)c(N)c12	5.2
COc1cc2c(CC(=O)Nc3ccccc3)c(O)c(C)c(NCc3ccccc3)c2cc1OC	13.4
Cc1ccc(-c2nc3cnn(-c4ccccc4)c(O)c-3n2)cc1	2
CC(C(=O)O)c1cc(C(=O)c2ccccc2)sc1-c1ccccc1 (stereo not drawn)	6.08
N#CC1=C2SCN(Cc3ccco3)CN2C(=O)CC1c1cccc(OCc2ccccc2)c1 (stereo not drawn)	66.7
CCOc1cccc(-n2cc(-c3ccccc3)nc2S)c1	42.6

Structure (SMILES)	% Inhibition @ 10 uM [%]
CN1CCN(S(=O)(=O)c2ccccc2)CC1	-0.127
Cc1ccc2[nH]c(SCC(=O)Nc3ccc(Cl)cc3)nc2c1	5.24
Cc1cc(/C=C2\C(=N)N3N=C(S(C)(=O)=O)SC3=NC2=O)c(C)n1-c1cccc(C(F)(F)F)c1	3.53
Nc1nnc(-c2ccc([N+](=O)[O-])cc2)s1	-0.0369
CC1=C(C#N)C(c2cccnc2)C2=C(O)CC(C)(C)CC2=N1 (stereo not drawn)	-4.03
O=C(O)CN1C(=O)c2cc(Cl)c(Cl)cc2C1=O	3.67
COc1cc2c(NCc3ccccc3)cc(O)c(CC(=O)Nc3ccccc3)c2cc1OC	66.3
Cc1ccc2nc(O)c3cc(C(=O)NCCc4ccsc4)sc3c2c1	1.72
O=C(C1CCCC1)N1CCN(C(c2ccccc2)c2ccccc2)CC1	0.795
CC1(C)CC(=O)C2=C(C1)N1C(=C(C#N)C2c2cccnc2)N=C(N)c2c1sc1c2CCCCC1 (stereo not drawn)	-2.39
Cc1nc2ccc(S(=O)(=O)NC(C(=O)NCCc3ccccc3)C(C)C)cc2s1 (stereo not drawn)	-0.0115
O=C(Nc1nccs1)c1ccc(COc2ccccc2Cl)o1	-5.98
CC(C)C[C@H](NC(=O)c1cc2cc(OCCN3CCOCC3)ccc2o1)C(=O)NC1COCC1=O (stereo partly drawn)	-8.26
Nc1ccc(NC2=C(N3CCCCC3)C(=O)c3ccccc3C2=O)cc1	53.5
Cc1ccc(C2CC(=O)N3CN(Cc4cccnc4)CSC3=C2C#N)cc1 (stereo not drawn)	43.8
O=c1c2c3c(sc2[nH]c(=S)n1Cc1ccccc1)CCCC3	3.06
CC1=C(C)CC(C(=O)Nc2cccc(F)c2)C(C(=O)O)C1 (stereo not drawn)	-2.22
CCOC(=O)C1=C(O)/C(=C\c2cc(C)n(-c3cc(C)ccc3OC)c2C)N=C1C	3.47
COCCOC(=O)N/C=C\c1nc(O)c2ccccc2n1	-4.65
CCC1CCCCN1CCCNC(=O)c1cc2cc3cc(OC)ccc3nc2s1 (stereo not drawn)	1.22
COc1ccc(-c2cc(-c3ccccc3)nc(S)c2C#N)cc1	43.3
CC(Sc1nc(-c2cccnc2)ccc1C#N)C(=O)O (stereo not drawn)	-3.63
Cc1cccc(NC(=O)COc2ccc(C)cc2C)c1	-2.32
COCCNC(=O)C1CCCN(S(=O)(=O)N(C)C2CCCCC2)C1 (stereo not drawn)	-2.86
N#CC1=C(N)SC(N)=C(C#N)C1c1cccc(Cl)c1	19.5
CCOC(=O)C1=C(O)/C(=C\c2cc(C)n(-c3ccccc3C(=O)OC)c2C)N=C1C	3.47

Structure (SMILES)	% Inhibition @ 10 uM [%]
COc1ccc(-c2noc(CCC(=O)NCc3cc(OC)ccc3OC)n2)cc1	0.675
N#CC1=C2SCN(CCc3ccccc3)CN2C(=O)CC1c1cccs1 (stereo not drawn)	42.6
CC(c1ccccc1)N1CSC2=C(C#N)C(c3ccc(Cl)cc3)CC(=O)N2C1 (stereo not drawn)	73.1
CC1=C(C(=O)OC2CCCC2)C(c2ccsc2)C2=C(O)CC(c3cccs3)CC2=N1 (stereo not drawn)	0.146
CCOc1ccc(C(=O)CCNC(CC(=O)O)C(=O)O)cc1 (stereo not drawn)	42.3
COc1ccc(NC(=O)c2ccc(C)c(Br)c2)cc1	2.42
Cc1nc(O)nc(O)c1S(=O)(=O)N1CCN(CCOc2ccc(Cl)cc2)CC1	-1.38
CN(C)c1ccc(NC(=O)Nc2ccc(Cl)cc2)cc1	0.51
Cn1c2ccccc2c2nc3cc4ccccc4cc3nc21	-2.54
Cc1cc2c(c(S)n1)C(=O)O/C2=C\c1c[nH]nc1-c1ccc(F)cc1	26
CC1C(C#N)=C(SCC(=O)c2ccc(Cl)cc2)N=C2CC(C)(C)CC(O)=C21 (stereo not drawn)	45.5
COC(=O)c1sc2nc(-c3ccccc3)cc(-c3ccc(OC)cc3)c2c1N	2.79
Sc1nc(-c2ccc3c(c2)OCO3)cn1-c1cccc(Cl)c1	19.5
CCN(C(=O)CCc1ccccc1)c1nc(-c2ccccc2)cs1	-0.426
CSCCCN(C)CCc1ccccn1	-7.56
CC(C)(C)C1CCC(OC(=O)CCC(=O)Nc2ccccc2)CC1 (stereo not drawn)	3.16
COc1cc(NC(=O)C(C)Oc2ccccc2)cc(OC)c1 (stereo not drawn)	-2.8
OC(COc1ccccc1Cl)CN1CCN(CC(O)COc2ccccc2Cl)CC1 (stereo not drawn)	0.131
Cc1ccc(OCC(=O)Nc2ccccc2)c(C)c1	78
Cc1ccccc1C1CC(=O)N2CN(Cc3ccccc3)CSC2=C1C#N (stereo not drawn)	31.2
CCOC(=O)C1=C(c2ccccc2)Nc2ncnn2C1c1cccc(O)c1 (stereo not drawn)	3.8
Cc1ccc2[nH]c3nc(S)nnc3c2c1	12.4
CCN(C(=O)c1ccco1)c1nc(-c2ccccc2)cs1	72.9
O=C(NCc1ccc(F)cc1)c1noc2c1COc1ccccc1-2	69.7
COc1ccc(C2CC(=O)N3CN(Cc4ccccc4)CSC3=C2C#N)c(OC)c1 (stereo not drawn)	32.1
c1ccc(-c2csc(NCc3ccco3)n2)cc1	-0.178

Structure (SMILES)	% Inhibition @ 10 uM [%]
CCn1cc(C(=O)Nc2ccccc2C(C)C)cn1	6.1
C/C(CCC1CC(C)OC1=O)=N\NC(N)=S (stereo not drawn)	-1.6
CC1CCN(C(=O)CCN2C(=O)c3ccccc3C2=O)CC1	2.06
O=C(NCCc1ccc(Cl)cc1)c1noc2c1COc1ccccc1-2	82.6
CCc1c(C#N)c(SC)nc(C)c1C(=O)Nc1ccccc1	1.43
NC(=O)c1c(NC(=O)COc2ccccc2)sc2c1CCCCC2	1.88
CCc1cc2c(cc3c(=O)n(CC(=O)NCCc4ccc(OC)c(OC)c4)nc(CC)n32)s1	3.29
COc1cccc(C2CC(=O)N3CN(CCc4sccc4C)CSC3=C2C#N)c1 (stereo not drawn)	56.9
CC(C)c1ccc(S(=O)(=O)Nc2ccc3oc(=O)sc3c2)cc1	1.13
CC(CCCC(C)(C)O)NC(C)Cc1ccc(F)cc1 (stereo not drawn)	4.68
COc1ccc(-c2coc3cc(OC)ccc3c2=O)c(O)c1	62.1
CCC1(C)Cc2c(sc3nc(S)nc(N)c23)CO1 (stereo not drawn)	62.9
COC(=O)c1sccc1-n1c(S)c(C#N)c(N)c(C#N)c1=N	-2.21
Cc1ccccc1-c1ccccc1N	-0.305
O=C(O)c1cccc2c1NC(C(=O)O)C1CC=CC21 (stereo not drawn)	65.6
O=C1c2cccnc2C(=O)N1Cc1ccc(S(=O)(=O)NCCc2ccc(Cl)cc2)s1	-3.66
COc1cc(C2CC(=O)N3CN(Cc4ccccc4)CSC3=C2C#N)cc(Br)c1O (stereo not drawn)	57
CCc1ccc2ncc(S(=O)(=O)c3ccccc3)c(N3CCCC3)c2c1	-3.69
CC1(C)CC2=NC(S)=C(C#N)C(c3cccnc3)C2=C(O)C1 (stereo not drawn)	67.3
N#Cc1c(-c2ccccc2)cc(C(F)F)nc1S	76.3
CCOc1ccc(C(=O)NCC2CCN(C(=O)c3ccc(OCC)cc3)CC2)cc1	5
CCOC(=O)C1=C(CN2CCN(C)CC2)NC(=O)NC1c1cccc(OC)c1OC (stereo not drawn)	3.75
Cc1cc(S(=O)(=O)N(Cc2ccccc2)Cc2ccccc2Cl)ccc1-n1cnnn1	58.7
Cc1cc(C)c(C#N)c(Cl)n1	1.27
